Pf growth 96h = Primary qHTS for delayed death inhibitors of the malarial parasite plastid, 96 hour incubation. 320,000 tested, 6.9% active. P. falciparum luciferase reporter growth, 96 h. Potency, µM (titrated, usually from 28.7 µM), hits mostly inhibitors. AID 504834, 2011
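P. falciparum expressing integrated firefly luciferase, in erythrocytes at 2% hematocrit, 0.05% parasitemia, incubated with compounds 96 h at 37 C, 5% CO2. Growth inhibition read as loss of luminescence; two-generation exposure targets delayed-death apicoplast inhibitors.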
HCMV antiviral = qHTS Assay for inhibitors of the human cytomegalovirus (HCMV). activity change, negative = inhibition, % at 57.5 µM. 410,000 tested, 4.5% active. HFF cells, HCMV-luciferase reporter, 72 h; stronger effect = lower value; in the data active = activity change below about -60%; inconclusive = no clear call, values can overlap the other calls; inactive = above about -39%
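Inhibition of viral replication was scored as loss of reporter luminescence in HFFs infected with HCMV-luciferase (MOI 1 PFU/cell) for 72 h; compounds tested at 2 doses, normalized to buffer and Salinomycin controls.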
LASV entry inh = qHTS for Inhibitors of binding or entry into cells for Lassa Virus | Lassa virus pseudotype entry inhibition, cell reporter | Potency, µM (series often up to 37.9 µM), usual class: inhibitors | 300,000 tested, 1.2% active | AID 540256, 2011; calls by dose curve; tested in HEK293 cells; note: nearly all actives have a fitted effect of over 50% in size
Marburg entry inh = qHTS for inhibitors of binding or entry into cells for Marburg Virus | Marburg virus pseudotyped entry inhibition, cell reporter | Potency, µM (highest dose often 37.8 µM), usual class: inhibitors | 300,000 tested, 1.8% active | AID 540276, 2011; calls by dose curve; tested in HEK293 cells
Pf growth 48h = Primary qHTS for delayed death inhibitors of the malarial parasite plastid, 48 hour incubation; 310,000 tested, 5.9% active; Potency, µM (doses to about 28.7 µM), hits mostly inhibitors; AID 504832, 2011; P. falciparum luciferase growth in erythrocytes, 48 h
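Read-out is firefly luciferase luminescence from an integrated reporter in P. falciparum, so falling signal marks reduced parasite growth. Infected erythrocytes were at 2% hematocrit and 0.1% parasitemia (final) in Albumax-supplemented RPMI 1640.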
HCV inhibitor = qHTS Assay for Inhibitors of Hepatitis C Virus (HCV) | Huh7.5.1 HCVcc-Cre infection, luciferase reporter, 44 h | Potency, µM (highest dose often 41.8 µM), hits mostly inhibitors | 340,000 tested, 3.4% active | AID 651820, 2012
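Luciferase read-out (15 sec integration) after a 15 min room-temperature substrate step quantifies HCVcc-Cre infection. Cells, 1,000 per well, had compound added 4 h post-plating, then virus at ~0.5 moi, and were cultured 44 h.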
Each line names hits and unclear results; the compound was inactive in the other large screens; ! = not active in a repeat. Most compounds without a hit are left out; they make up all but 14% or so of the library. Unless noted, calls come from the whole dose curve; as a rule, active = well fitted inhibition curve with a large enough effect; inconclusive = small, poorly fitted or top-dose-only effect, or another doubt; inactive = no such curve, though single readings can be large or run the other way.

Nc1nc(NCCc2ccccc2)nc(NCc2ccccc2)c1[N+](=O)[O-]	Pf growth 96h inconclusive, Pf growth 48h 9.28µM, HCV inhibitor inconclusive (no result: LASV entry inh)
Cc1nn(-c2ccccc2)c(Cl)c1C(=O)NCCCCNC(=O)c1c(C)nn(-c2ccccc2)c1Cl	LASV entry inh inconclusive, Marburg entry inh inconclusive, Pf growth 48h 13µM, HCV inhibitor inconclusive (no result: Pf growth 96h)
Cc1cnc(NC(=O)c2cc3c(C)nn(Cc4ccccc4Cl)c3s2)s1	Pf growth 96h 13µM, Pf growth 48h 7.4µM, HCV inhibitor inconclusive
N#CCCN(Cc1ccccc1)C(C(=O)NC1CCCCC1)C1CC1 (stereo not drawn)	none (no result: Pf growth 96h, LASV entry inh, Marburg entry inh, Pf growth 48h, HCV inhibitor)
O=C(c1cnn2ccccc12)N1CCN(C2CCCCC2)CC1	none (no result: LASV entry inh, Marburg entry inh, Pf growth 48h)
C1CCC(N=C(NC23CC4CC(CC(C4)C2)C3)N2CCOCC2)CC1	Marburg entry inh 10µM (no result: Pf growth 96h, HCMV antiviral, Pf growth 48h, HCV inhibitor)
COc1cccc(NC(=O)C2CCN(S(=O)(=O)c3ccc4[nH]c(=O)ccc4c3)CC2)c1	Pf growth 96h 9.3µM, Pf growth 48h inconclusive (no result: LASV entry inh, Marburg entry inh)
CCNCc1nc2cc(Cl)ccc2c(=O)[nH]1	HCMV antiviral -69.1
O=C1CC(N(CCc2ccccc2)C(=S)Nc2ccccc2)C(=O)N1c1ccc(F)cc1 (stereo not drawn)	Pf growth 96h inconclusive, Pf growth 48h inconclusive (no result: LASV entry inh, Marburg entry inh)
CCc1ccccc1N1C(=O)C(Cl)=C(N2CCOCC2)C1=O	Pf growth 96h 1.5µM (no result: LASV entry inh, Marburg entry inh)
Oc1ccccc1/C=N/NC(=S)NC1CC2C=CC1C2 (stereo not drawn)	Pf growth 96h 0.928µM, HCMV antiviral inconclusive, LASV entry inh inconclusive, Marburg entry inh inconclusive, Pf growth 48h inconclusive
CC1CCN(c2c(NCC3CCC(C(=O)NCc4ccccc4)CC3)c(=O)c2=O)CC1 (stereo not drawn)	none
COc1ccc(OC)c(NC(=O)CC(=O)Nc2ccc3nc4n(c(=O)c3c2)CCCCC4)c1	none (no result: Pf growth 96h, Pf growth 48h, HCV inhibitor)
COc1ccccc1C(=O)Nc1ccc2nc3n(c(=O)c2c1)CCCC3	Pf growth 96h 0.522µM, HCMV antiviral inconclusive, Pf growth 48h inconclusive (no result: LASV entry inh, Marburg entry inh)
COc1ccccc1C(=O)C1CCCN(C(=O)c2cccnc2SC)C1 (stereo not drawn)	Pf growth 48h 5.22µM
O=C(CC(c1cccs1)N1Cc2ccccc2C1=O)Nc1ccc(F)c(Cl)c1 (stereo not drawn)	none (no result: Pf growth 96h, Marburg entry inh, Pf growth 48h, HCV inhibitor)
O=C(CSc1nc2ccccc2c(=O)[nH]1)Nc1ccc(S(=O)(=O)N2CCCC2)cc1	Pf growth 96h 2.3µM, HCV inhibitor inconclusive
Cc1ccc(NC(=O)CN(C)C(=O)c2cc(-c3cccs3)nn2-c2ccccc2)cc1	Pf growth 48h inconclusive, HCV inhibitor inconclusive (no result: LASV entry inh, Marburg entry inh)
O=C(NCc1ccccc1Cl)c1c2c(nc3ccccc13)C(=O)N(C1CCCCC1)C2	none (no result: Pf growth 96h, Marburg entry inh, Pf growth 48h, HCV inhibitor)
COC(=O)C1=C(C)N=C2SC(C)C(=O)N2C1c1ccc(C(=O)OC)cc1 (stereo not drawn)	HCMV antiviral -88, Marburg entry inh inconclusive, Pf growth 48h inconclusive
O=C(NCC(c1ccco1)N1CCc2ccccc21)C(=O)Nc1ccccc1 (stereo not drawn)	Pf growth 96h inconclusive, Marburg entry inh inconclusive, Pf growth 48h 1.3µM
C=COC[C@H]1CN2[C@H](c3ccc(Br)cc3)[C@H](C)CC[C@H]2C(=O)O1	none (no result: Pf growth 96h, HCMV antiviral, LASV entry inh, Pf growth 48h, HCV inhibitor)
CCCCC1Cc2[nH][nH]c(=O)c2C(c2ccc(Cl)cc2)O1 (stereo not drawn)	none (no result: Pf growth 96h, LASV entry inh, Marburg entry inh, Pf growth 48h, HCV inhibitor)
Nc1nonc1-n1nnc(C(=O)N/N=C/c2ccc(F)cc2)c1-c1cccs1	Pf growth 96h inconclusive, HCMV antiviral active, Pf growth 48h inconclusive
O=c1cnn(Cc2c(Cl)cccc2Cl)c2ccccc12	Pf growth 96h 9.28µM, Marburg entry inh inconclusive, Pf growth 48h 13.1µM
COc1ccc(C(=O)N2CCc3cc(OC)c(OC)cc3C2c2cccc([N+](=O)[O-])c2)cc1OC (stereo not drawn)	Pf growth 96h inconclusive, LASV entry inh inconclusive, Marburg entry inh inconclusive, Pf growth 48h 13µM
Cc1ccc(C)c(NC(=O)c2cc(=O)c3ccccc3o2)c1	Pf growth 96h 13.1µM, Marburg entry inh inconclusive
COc1ccc(CN2C(=O)C(n3ccc4ccccc43)c3cccc(F)c32)cc1 (stereo not drawn)	HCMV antiviral -72 (no result: Pf growth 96h, LASV entry inh, Marburg entry inh, Pf growth 48h, HCV inhibitor)
O=C(NCC(c1ccco1)N1CCc2ccccc21)C(=O)Nc1ccccc1F (stereo not drawn)	HCMV antiviral inconclusive, LASV entry inh inconclusive, Marburg entry inh inconclusive, Pf growth 48h inconclusive, HCV inhibitor inconclusive
COC1=CC(=O)OC(c2cccc(C#N)c2)C1 (stereo not drawn)	none (no result: Pf growth 96h, LASV entry inh, Marburg entry inh, Pf growth 48h, HCV inhibitor)
Cc1nn(-c2ccc3ccccc3c2)c(=O)c2ccccc12	HCV inhibitor inconclusive (no result: LASV entry inh, Marburg entry inh)
